HttQ103 aggreg – mutant huntingtin aggregation inhibition; PC12 HttQ103-GFP aggregates, Acumen cytometry, 40 h; Potency, µM (doses to about 46.1 µM), inactives show top-dose activity change, negative = inhibition, hits mostly inhibitors; 220,000 tested, 1.1% active; also: potency is read from the fitted curve at half-maximal effect; % is scaled to controls: 0 for no effect and ±100 for the full control effect; nearly all actives have a fitted effect of over 60% in size
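Aggregates are detected as GFP objects 1–25 µm with signal 6 STDEV over background in lysates of induced PC12 cells. These carry Huntingtin exon 1 with 103 glutamines fused to GFP under an ecdysone promoter; compounds titrated.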
NPSR antag – neuropeptide S receptor (human) antagonism, cAMP | CHO-NPSR cells, cAMP TR-FRET, antagonist mode | Potency, µM (series often up to 38.3 µM), without a hit: top-dose activity change, negative = inhibition, most hits filed as inhibitors | 220,000 tested, 1% active | AID 1461; also: potency is read from the fitted curve at half-maximal effect; % is scaled to controls: 0 for no effect and ±100 for the full control effect; nearly all actives have a fitted effect of over 50% in size
Target sequence (Q6W5P4 whole entry, looked up): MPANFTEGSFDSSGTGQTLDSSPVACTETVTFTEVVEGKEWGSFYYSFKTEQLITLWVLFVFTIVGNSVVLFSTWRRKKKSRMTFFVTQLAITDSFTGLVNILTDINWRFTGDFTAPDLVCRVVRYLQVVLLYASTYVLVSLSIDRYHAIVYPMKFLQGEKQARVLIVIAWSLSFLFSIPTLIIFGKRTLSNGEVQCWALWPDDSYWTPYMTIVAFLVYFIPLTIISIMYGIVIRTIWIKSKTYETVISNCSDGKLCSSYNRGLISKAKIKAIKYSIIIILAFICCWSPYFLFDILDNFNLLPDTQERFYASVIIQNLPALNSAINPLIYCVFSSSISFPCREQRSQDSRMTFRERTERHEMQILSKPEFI
HTT ATP protect – Huntington cell model cytoprotection by ATP luminescence; PC12 HTT-Q103 induced, cytoprotection, ATP luminescence, 40 h; Potency, µM (highest dose often 56.4 µM), without a hit: cytoprotection (ATP increase), hits mostly activators; 230,000 tested, 0.14% active; AID 1471; also: potency is read from the fitted curve at half-maximal effect; % of control where 0% means no effect; nearly all actives have a fitted effect of over 45% in size
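ATP quantification (ATPlite) reports survival of PC12 cells in which tebufenozide, 100 nM final, switches on Htt exon 1 with 103 glutamines linked to GFP; compounds are titrated.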
A-T KAP1 phos – candidate therapy for ataxia-telangiectasia | F2112 A-T fibroblasts, KAP-1 phosphorylation AlphaLISA; neocarzinostatin DNA damage 30 min before lysis | Potency, µM (titrated, usually from 57.5 µM), for inactives: at the highest dose activation, most hits filed as activators | 320,000 tested, 0.19% active; also: potency is read from the fitted curve at half-maximal effect; % of control where 0% means no effect; nearly all actives have a fitted effect of over 45% in size
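ATM-like activity read as KAP-1 phosphorylation via AlphaLISA donor/acceptor antibody pairs after lysis and 6 hr at 25C. Cells were ATM-null patient fibroblasts (F2112, hTERT), dosed 60 min, then exposed to the DSB inducer NCS for 30 min.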
IDH1 R132H inh – inhibitors of human mutant IDH1 R132H | 390,000 tested, 0.093% active | IDH1-R132H enzyme, NADPH consumption, diaphorase/resazurin fluorescence | Potency, µM (series often up to 76.6 µM), for inactives: top-dose activity change, negative = inhibition, usual class: inhibitors | AID 602179; also: potency is read from the fitted curve at half-maximal effect; % is scaled to controls: 0 for no effect and ±100 for the full control effect; nearly all actives have a fitted effect of over 65% in size
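IDH1-R132H (0.5 ug/mL) preincubated 30 min with compound, then NADPH (0.016 mM) and alpha-KG (2 mM) added; 80 min at RT, pH 7.5. Remaining NADPH coupled via diaphorase/resazurin to fluorescence (540/590 nm); concentration-response curves normalized to no-enzyme control.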
Resorufin autofl – counter-screen for mutant IDH1 inhibitors: fluorescence interference; shares compounds with IDH1 R132H inh; Resorufin detection reagent fluorescence interference, cell-free; inhibition of signal, % at 51.2 µM; 750 tested, under 10 active;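 also: 0% = wells with normal resorufin and full inhibition = wells lacking resorufin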
IDH1 WT – inhibits human wild-type IDH1, mutant selectivity check | AID 623995 | WT IDH1 enzyme, NADPH diaphorase/resazurin fluorescence | 750 tested, 9% active | Potency, µM (top dose mostly 115 µM), for the others: top-dose activity change, negative = inhibition, actives largely listed as inhibitors | shares compounds with IDH1 R132H inh;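 also: potency is read from the fitted curve at half-maximal effect; 0% = full WT IDH1 enzyme control and full inhibition = no enzyme wells; nearly all actives have a fitted effect of over 55% in size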
mIDH1 confirm – inhibits human mutant IDH1 enzyme in cherrypick confirmation. shares compounds with IDH1 R132H inh. IDH1 R132H enzyme, NADPH diaphorase/resazurin fluorescence. Potency, µM (doses to about 76.6 µM), for the others: at the top dose activity change, negative = inhibition, most hits filed as inhibitors. 750 tested, 83% active. AID 624002; also: potency is read from the fitted curve at half-maximal effect; nearly all actives have a fitted effect of over 50% in size
* hit, by the source's call; [ ] = remark or other dose. Compounds with a hit are over-represented: about 1.1% of the library has one in this group of screens. Calls follow the shape of the dose curve; as a rule, active = well fitted curve in the direction sought with a large enough effect; inconclusive = small, poorly fitted or top-dose-only effect, or another doubt; inactive = no such curve, though single readings can be large; an effect the other way counts as inactive or inconclusive.

How did O=c1c(O)c(-c2ccc(O)c(O)c2)oc2ccccc12 do in these assays?
HTT ATP protect: 17%[1.9 µM]

Results for O=C(/C=C/c1cccs1)Nc1scc(-c2ccccc2)c1C(=O)O ?
HttQ103 aggreg: -16%; NPSR antag: -5%; HTT ATP protect: -143%; A-T KAP1 phos: 1%; IDH1 R132H inh: inconclusive; Resorufin autofl: -25; IDH1 WT: 35µM*; mIDH1 confirm: 35µM*

Results for CC1CCCCN1C(=O)c1ccc2c(c1)N(Cc1ccc(Cl)cc1)C(=O)c1ccccc1S2=O (configuration not stated) ?
IDH1 R132H inh: 5%

Results for CC1(C)Cc2c(c(N3CCOCC3)nc3sc4c(NN)ncnc4c23)CS1 ?
HttQ103 aggreg: inconclusive; NPSR antag: -17%[46.1 µM]; HTT ATP protect: -41%; A-T KAP1 phos: -4%; IDH1 R132H inh: 23µM*; Resorufin autofl: -5; IDH1 WT: inconclusive; mIDH1 confirm: 14µM*

Results for CC1=CC(C)(C)N2C(=O)C3(C(C#N)=C(N)Oc4cc(O)ccc43)c3c(C)c(C)cc1c32 (configuration not stated) ?
HttQ103 aggreg: -15%; NPSR antag: inconclusive; HTT ATP protect: 14%[10 µM]; IDH1 R132H inh: 23µM*; Resorufin autofl: 5; IDH1 WT: 10%; mIDH1 confirm: 20µM*

What do the screens show for `CCC(=O)Nc1nnc(SCC(=O)N2c3ccccc3CC2C)s1` (configuration not stated)?
HttQ103 aggreg: -9%; NPSR antag: -9%[46.1 µM]; HTT ATP protect: 26%[1.9 µM]; IDH1 R132H inh: 5%

Results for COc1cccc(C2c3c(-c4ccccc4)n[nH]c3C(=O)N2c2ccc(C(=O)O)cc2)c1 (configuration not stated) ?
HttQ103 aggreg: -1%; NPSR antag: -7%[46.1 µM]; HTT ATP protect: -22%; A-T KAP1 phos: 4%; IDH1 R132H inh: inconclusive; Resorufin autofl: 1; IDH1 WT: inconclusive; mIDH1 confirm: 20µM*

What do the screens show for `CC(N)C(=O)NCC(=O)NC1CSSCC(C(=O)O)NC(=O)C(CO)NC(=O)C(C(C)O)NC(=O)C(Cc2ccccc2)NC(=O)C(C(C)O)NC(=O)C(CCCCN)NC(=O)C(Cc2c[nH]c3ccccc23)NC(=O)C(Cc2ccccc2)NC(=O)C(Cc2ccccc2)NC(=O)C(CC(N)=O)NC(=O)C(CCCCN)NC1=O` (configuration not stated)?
HttQ103 aggreg: 19%; HTT ATP protect: 22%

How did CCN(CC)C(=O)c1sc2c(c1C)c(=O)n(-c1ccc(C)c(C)c1)c(=O)n2Cc1cccc(Cl)c1 do in these assays?
IDH1 R132H inh: inconclusive; Resorufin autofl: -10; IDH1 WT: -2%; mIDH1 confirm: 13µM*

Results for COc1cc2c(-c3ccc4cc[nH]c4c3)c(-c3ccsc3)oc(=O)c2cc1OC ?
A-T KAP1 phos: 9%; IDH1 R132H inh: inconclusive; Resorufin autofl: -8; IDH1 WT: -1%; mIDH1 confirm: 11µM*

What do the screens show for `COc1ccccc1N1CCN(C(CNC(=O)C(=O)NCCc2ccccc2)c2cccnc2)CC1` (configuration not stated)?
IDH1 R132H inh: 0%

Results for O=C(NC1CCCCC1)C(c1ccccc1)N(C(=O)Cc1ccsc1)c1ccccc1 (configuration not stated) ?
HttQ103 aggreg: 15%; NPSR antag: -9%[46.1 µM]; HTT ATP protect: 0%[10 µM]; A-T KAP1 phos: -5%; IDH1 R132H inh: inconclusive; Resorufin autofl: -5; IDH1 WT: -1%; mIDH1 confirm: 0.63µM*

What do the screens show for `CCOc1cc(/C=C2/C(=O)ON=C2C)ccc1OCc1ccccc1`?
HttQ103 aggreg: 16%[9.22 µM]; NPSR antag: 27%; HTT ATP protect: 14%[10 µM]; A-T KAP1 phos: -1%; IDH1 R132H inh: -10%

What do the screens show for `COc1ccc(NC(=O)NCCN2CCN(c3cc(OC)ccc3OC)CC2)cc1`?
A-T KAP1 phos: -4%; IDH1 R132H inh: 16%

How did CC(=O)N1CCc2c(sc3c2c(=O)n(-c2cccc(Cl)c2C)c(=O)n3Cc2ccccc2C)C1 do in these assays?
IDH1 R132H inh: inconclusive; Resorufin autofl: -4; IDH1 WT: 40µM*; mIDH1 confirm: 28µM*

What do the screens show for `CCOc1ccc(NC2=NCC(=O)N2CCc2ccccc2)cc1`?
HttQ103 aggreg: 10%; NPSR antag: inconclusive; HTT ATP protect: 4%; A-T KAP1 phos: 7%; IDH1 R132H inh: 1%

What do the screens show for `Cc1cc(C)cc(NC(=O)CSc2c(C(C)C)cnc3c2c(=O)n(C)c(=O)n3C)c1`?
IDH1 R132H inh: inconclusive; Resorufin autofl: -8; IDH1 WT: -12%; mIDH1 confirm: -7%

How did O=C(O)[C@H]1CCCC[C@@H]1c1c2ccc(=O)c(O)c-2oc2c(O)c(O)ccc12 do in these assays?
HTT ATP protect: -12%[10 µM]

How did Cc1ccc2c(c1)/C(=N/N1C(=O)c3ccccc3C1=O)C(=O)N2 do in these assays?
HttQ103 aggreg: 12%; NPSR antag: 2%; A-T KAP1 phos: 0%; IDH1 R132H inh: 46µM*; Resorufin autofl: 1; IDH1 WT: 6%; mIDH1 confirm: 7.9µM*

How did CCN(CCO)C[C@H]1CCC[C@H]2CCCC[C@@H]21 do in these assays?
HTT ATP protect: 4%[10 µM]

Results for CC(=O)OC(C)(C)N=Nc1ccc(Br)cc1 ?
HTT ATP protect: 1%[10 µM]

High-throughput results deposited in PubChem by National Center for Advancing Translational Sciences (NCATS).
